The structures appear in SMILES notation. Activity calls are given as the source filed them.

We go through 17 compounds from PubChem BioAssay.

Assay [1] concerns Plasmodium falciparum Sir2 (PF13_0152, Sir2A). Description: pfSir2 binders on small-molecule microarrays, primary screen, biochemical, small-molecule microarray, 635 nm fluorescence (AID 1098).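 Also: score merges spot fluorescence intensity with its signal-to-noise ratio.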 The conditions noted are these: small-molecule microarray binding, fluorescence 635 nm; higher = more signal.
Assay [2] in a line: small-molecule microarray binders of probe aDKK1, primary screen, biochemical, biotinylated probe, 635/667 nm fluorescence (AID 1099).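 Also: score merges 667nm spot fluorescence with signal to noise across triplicate slides; reference of the scale not given here.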 The conditions noted are these: higher = more signal.
Assay [3] can be described thus: small-molecule microarray binders of probe aCHRDL2, primary screen, biochemical, biotinylated probe, 635/667 nm fluorescence (AID 1100). The conditions noted are these: higher = more signal.
A short description of assay [4]: splicing luciferase reporter signal modulators, primary screen, spliceosome inhibition project, cell-based, HEK293, splice +/- reporter (AID 1101).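 Also: HEK293 cells carrying a splicing-competent luciferase reporter gene; test concentration not given here.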 The conditions noted are these: luminescence, 24 h, higher = more signal, called active from +8 up or from −8 down. Background: A reporter such as luciferase makes a cellular process visible.
The target in assay [5] is Fibroblast growth factor 10 (Homo sapiens) (UniProt O15520). Description: FGF10 binders on small-molecule microarrays, primary screen, biochemical, small-molecule microarray, 635 nm fluorescence (AID 1102). The conditions noted are these: FGF10 binding, fluorescence 635 nm, higher = more signal.
Sequence of Fibroblast growth factor 10 (Homo sapiens) (O15520 whole entry, looked up): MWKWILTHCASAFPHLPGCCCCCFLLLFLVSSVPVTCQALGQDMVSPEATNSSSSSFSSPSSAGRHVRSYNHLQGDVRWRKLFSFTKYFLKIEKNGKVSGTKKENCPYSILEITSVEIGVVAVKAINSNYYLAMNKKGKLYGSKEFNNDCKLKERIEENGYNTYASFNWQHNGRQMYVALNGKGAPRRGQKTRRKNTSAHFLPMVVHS
Assay [6] has as its system glycogen synthase kinase-3 (GSK3A per assay name; protocol says GSK3B). Description: GSK3 binders on small-molecule microarrays, primary screen, biochemical, small-molecule microarray, 635 nm fluorescence, GSK3A (AID 1103). Also: the record names both GSK3A and GSK3B. The conditions noted are these: small-molecule microarray binding, fluorescence 635 nm; higher = more signal.
For assay [7], the target named is Epidermal growth factor receptor (Homo sapiens) (UniProt P00533). Description: EGFR binders on small-molecule microarrays, primary screen, biochemical, small-molecule microarray, 635 nm fluorescence (AID 1104).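 Also: score merges 667 nm emission intensity with spot signal to noise over triplicate slides.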 The conditions noted are these: EGFR binding, higher = more signal.
Sequence of Epidermal growth factor receptor (Homo sapiens) (P00533 whole entry, looked up): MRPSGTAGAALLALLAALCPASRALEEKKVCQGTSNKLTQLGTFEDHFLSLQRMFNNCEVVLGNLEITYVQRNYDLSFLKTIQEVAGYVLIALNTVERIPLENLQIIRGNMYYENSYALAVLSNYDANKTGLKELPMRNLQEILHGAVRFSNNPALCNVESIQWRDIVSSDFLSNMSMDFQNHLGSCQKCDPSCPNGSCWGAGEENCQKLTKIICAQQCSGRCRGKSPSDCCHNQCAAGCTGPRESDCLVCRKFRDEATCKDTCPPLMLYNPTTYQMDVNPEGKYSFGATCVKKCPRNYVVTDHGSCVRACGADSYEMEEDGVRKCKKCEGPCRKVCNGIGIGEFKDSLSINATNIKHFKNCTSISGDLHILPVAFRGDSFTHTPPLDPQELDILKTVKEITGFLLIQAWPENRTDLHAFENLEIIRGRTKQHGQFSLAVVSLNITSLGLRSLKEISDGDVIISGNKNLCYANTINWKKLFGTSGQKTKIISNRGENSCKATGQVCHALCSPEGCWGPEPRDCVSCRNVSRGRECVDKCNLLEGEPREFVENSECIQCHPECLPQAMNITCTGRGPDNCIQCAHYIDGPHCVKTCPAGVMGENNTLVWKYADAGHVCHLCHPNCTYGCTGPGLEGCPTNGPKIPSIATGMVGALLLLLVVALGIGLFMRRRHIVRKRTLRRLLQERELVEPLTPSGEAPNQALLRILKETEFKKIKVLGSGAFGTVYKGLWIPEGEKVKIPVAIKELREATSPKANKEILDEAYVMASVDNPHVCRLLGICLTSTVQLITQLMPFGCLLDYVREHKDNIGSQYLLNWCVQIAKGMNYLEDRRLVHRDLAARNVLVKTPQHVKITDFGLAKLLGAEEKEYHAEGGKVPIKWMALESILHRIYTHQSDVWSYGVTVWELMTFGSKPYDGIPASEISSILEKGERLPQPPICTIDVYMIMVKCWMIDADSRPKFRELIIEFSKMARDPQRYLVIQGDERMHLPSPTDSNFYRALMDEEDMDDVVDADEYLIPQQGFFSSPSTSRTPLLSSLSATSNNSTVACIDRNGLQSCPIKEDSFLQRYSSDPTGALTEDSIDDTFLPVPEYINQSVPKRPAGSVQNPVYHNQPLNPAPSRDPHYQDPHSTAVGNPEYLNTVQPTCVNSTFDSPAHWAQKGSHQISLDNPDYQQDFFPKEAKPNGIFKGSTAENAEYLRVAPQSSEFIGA
Assay [8] deals with Follistatin-related protein 3 (Homo sapiens) (UniProt O95633). Description: FSTL3 binders on small-molecule microarrays, primary screen, biochemical, small-molecule microarray, 635 nm fluorescence (AID 1105).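 Also: score merges emission near 667 nm and signal to noise per printed spot across three slides.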 The conditions noted are these: FSTL3 binding, higher = more signal.
Sequence of Follistatin-related protein 3 (Homo sapiens) (O95633 whole entry, looked up): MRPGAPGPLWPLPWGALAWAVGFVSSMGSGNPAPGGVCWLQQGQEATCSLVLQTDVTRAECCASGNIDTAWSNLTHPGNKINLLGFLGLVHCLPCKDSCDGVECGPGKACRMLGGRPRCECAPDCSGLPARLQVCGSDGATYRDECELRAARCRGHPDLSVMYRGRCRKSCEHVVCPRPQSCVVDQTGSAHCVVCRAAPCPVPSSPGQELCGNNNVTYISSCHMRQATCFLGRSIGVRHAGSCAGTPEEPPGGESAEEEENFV
Assay [9] addresses Dickkopf-related protein 1 (Homo sapiens) (UniProt O94907). Description: DKK1 binders on small-molecule microarrays, primary screen, biochemical, small-molecule microarray, 635 nm fluorescence scan (AID 1106).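 Also: score merges emission near 667 nm with signal to noise over three replicate slides.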 The conditions noted are these: DKK1 binding, higher = more signal.
For assay [10], the system named is Inhibin beta A chain (activin A). Description: INHBA (activin A) binders on microarrays, primary screen, biochemical, small-molecule microarray, 635 nm fluorescence scan (AID 1107).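 Also: mouse activin A protein probed at 4.33 µg/mL on printed slides; score merges bound-protein fluorescence near 667 nm with spot signal-to-noise.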 The conditions noted are these: small-molecule microarray binding, higher = more signal.

Sequence of Dickkopf-related protein 1 (Homo sapiens) (O94907 whole entry, looked up): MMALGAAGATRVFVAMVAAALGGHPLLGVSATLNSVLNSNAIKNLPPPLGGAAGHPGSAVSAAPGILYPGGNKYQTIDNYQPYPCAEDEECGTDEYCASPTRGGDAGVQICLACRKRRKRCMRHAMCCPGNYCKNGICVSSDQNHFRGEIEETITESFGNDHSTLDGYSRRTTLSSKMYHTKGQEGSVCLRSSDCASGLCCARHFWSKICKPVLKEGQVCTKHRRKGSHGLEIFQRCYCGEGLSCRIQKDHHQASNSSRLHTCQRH

With `COCCCNC(=O)[C@@H]1c2ccccc2C(=O)N(Cc2ccccc2)[C@H]1c1ccc(CO)cc1`, the composite z-score is 0.698 in assay [1]; 0.698 in assay [2]; 0.655 in [3]; 0.223 in assay [5]; 0.437 in assay [6]; 0.851 in assay [7]. Further, the composite z-score in assay [8] was determined as 0.197; in [9] it was 0.549; in assay [10], 0.353. In addition, the z-score in assay [4] is -0.403 (inactive).
With `CC(C)(C)OC(=O)CC[C@]1(C(=O)NCCN2CCOCC2)COC(c2ccc(OCCCO)cc2)=N1`, the composite z-score was 0.706 in assay [1]; 0.0968 in assay [2]; 0.465 in assay [3]; 1.42 in assay [5]; 0.743 in assay [6]; -0.422 in assay [7]. Moreover, the values for the composite z-score in assay [8], in [9] and in assay [10] were 0.683, -0.105 and 0.295, respectively. For the same compound, the z-score in [4] was -0.686 (inactive).
As for `O=c1cccc(-c2ccccc2Cl)o1`, the composite z-score in assay [1] is -0.462; in [2], -0.0639; in assay [3], -0.456; in assay [5] it was 0.425; in assay [6], 0.0083; in assay [7] it was 0.0031. Besides, the composite z-score is -0.0893 in [8], 0.157 in assay [9] and 0.747 in assay [10]. Besides, the z-score in [4] is 0.477 (inactive).
For the compound `C#CCN1[C@H](/C=C/C2CC2)[C@H](Cc2ccccc2)OC(=O)[C@@H]1Cc1ccccc1`, the composite z-score in [1] was 1.16; in assay [2], -0.411; in [3], -0.507; in [5], 0.294; in assay [6], 0.109; in [7], 0.323. Moreover, the composite z-score is 0.326 in assay [8], 0.428 in assay [9] and 0.849 in [10]. Besides, the z-score in [4] is 0.23 (inactive).
Regarding `C=CCN1Cc2ccccc2[C@@H]2OC(c3ccc(OCCCO)cc3)=N[C@]2(CCS(=O)(=O)c2ccccc2)C1=O`, the composite z-score in [1] is 1.53; in assay [2], 0.205; in assay [3] it was 0.825; in assay [5], 1.4; in assay [6], 1.32; in [7], 1.01. Moreover, the composite z-score in assay [8] came to 1.43; in [9] it was 1.41; in assay [10], 1.1. In addition, the z-score in assay [4] is 0.211 (inactive).
As to `COC(=O)[C@@]1(Cc2ccccc2)[C@H]2c3cc(C(=O)N4CCCC4)n(Cc4ccc(O)c(OC)c4)c3C[C@H]2CN1C(=O)c1ccccc1`, the composite z-score in [1] is 0.117; in assay [2], 0.611; in assay [3], 1.08; in [5], 0.253; in assay [6], 0.632; in assay [7], -0.527. Also, the composite z-score in assay [8] is 0.202; in [9] it was -0.817; in [10] it was 0.939. Further, the z-score in [4] is -2.95 (inactive).
On to `C=CCN1C(=O)[C@]2(O[C@H](CCO)[C@@H]([Si](C)(C)c3ccc(OC)cc3)[C@@H]2C)c2cc(N(C=O)c3ccccc3)ccc21`, for which the composite z-score in [1] is 0.465; in assay [2] it was -0.128; in assay [3], 0.348; in assay [5], -0.0285; in assay [6], -0.116; in assay [7] it was -0.414. The figures for the composite z-score in assay [8], in assay [9] and in assay [10] were -0.0666, -0.113 and 0.407, respectively. Further, the z-score in assay [4] was -2.19 (inactive).
Turning to `N#Cc1ccc(C(O)C2C=CC3C(=O)N(c4ccccc4)C(=O)C3N2Nc2ccccc2F)cc1` (stereo not given), the composite z-score in [1] was 1.65; in [2], -0.0589; in assay [3] it was 0.267; in [5], 0.877; in assay [6], 0.849; in assay [7], 0.77. The figures for the composite z-score in assay [8], in assay [9] and in assay [10] were 0.746, -0.116 and 0.299, respectively. In addition, the z-score in assay [4] is -1.37 (inactive).
`C=CC[C@]1(C(=O)N2CCOCC2)N=C(c2ccc(OCCCO)cc2)O[C@H]1c1ccccc1N=[N+]=[N-]`: the composite z-score was 0.945 in assay [1]; 0.779 in assay [2]; 1.17 in assay [3]; 0.95 in assay [5]; 1.29 in assay [6]; 0.23 in assay [7]. For the same compound, the composite z-score in assay [8] was 0.673; in assay [9] it was -0.201; in assay [10] it was 1.09. Moreover, the z-score in [4] was -1.23 (inactive).
On to `COCCCNC(=O)[C@@]1(CCS(=O)(=O)c2ccccc2)N=C(c2ccc(OCCCO)cc2)O[C@H]1c1ccccc1N=[N+]=[N-]`, for which the composite z-score in assay [1] was 1.41; in [2] it was 0.879; in [3], 0.942; in [5], 1.49; in assay [6] it was 0.79; in assay [7], -0.0333. The composite z-score was 1.25 in assay [8], 0.267 in assay [9] and 0.796 in [10]. In assay [4], the z-score is -0.0182 (inactive).
Take `CN(C)CCCCCCNC(=O)[C@@H]1C[C@@H]2C(=O)N[C@@H](CCCC[N+](C)(C)C)C(=O)N2[C@@H]1c1ccc(O)cc1`: the composite z-score in assay [1] is 0.626; in assay [2] it was -0.0429; in [3] it was -0.397; in assay [5] it was 0.421; in assay [6], 0.467; in assay [7], -0.144. The values for the composite z-score in [8], in assay [9] and in [10] were 0.0663, 1.61 and -0.181, respectively. Further, in [4], the z-score is -0.0575 (inactive).
For `C=C(/C(=C/C[C@H](OC(C)=O)c1ccc(OCCO)cc1)c1cc(C(=O)OC)ccc1OC)C(C)C`, the composite z-score in assay [1] is 1.53; in [2] it was 0.0971; in assay [3] it was -0.188; in [5] it was 1.12; in assay [6] it was 0.451; in [7], -0.296. Moreover, the composite z-score in [8] came to 0.647; in assay [9] it was 0.196; in assay [10], 0.326. Further, the z-score in assay [4] is -0.045 (inactive).
For the compound `C=C(CCCC)/C(=C/C[C@H](OC(=O)c1ccncc1)c1ccc(OCCO)cc1)c1cc(C(=O)OC)ccc1OC`, the composite z-score in [1] was 0.694; in assay [2], -0.172; in assay [3] it was -0.116; in assay [5] it was 0.752; in assay [6], -0.139; in assay [7], 0.053. For the same compound, the values for the composite z-score in [8], in assay [9] and in assay [10] were 0.14, 0.204 and 1.29, respectively. In addition, in assay [4], the z-score is -1.14 (inactive).
`COC(=O)[C@@]1(Cc2ccc(OC)cc2)[C@H]2c3cc(C(=O)N4CCCC4)n(CCc4ccc(O)c(O)c4)c3C[C@H]2CN1C(=O)c1ccccc1`: the composite z-score is 1.49 in assay [1]; 0.845 in [2]; 1.35 in assay [3]; 0.0136 in assay [5]; 0.0777 in [6]; -0.352 in [7]. Besides, the figures for the composite z-score in assay [8], in [9] and in [10] were -0.269, -0.45 and 1.76, respectively. In addition, in assay [4], the z-score is -0.73 (inactive).
In the case of `[N-]=[N+]=Nc1ccccc1C[C@@]1(C(=O)N2CCCCC2)N=C(c2ccc(OCCCO)cc2)O[C@@H]1c1ccccc1`, the composite z-score in [1] is 1.18; in [2] it was 0.901; in assay [3], 1.07; in [5] it was 0.465; in assay [6], 1.29; in assay [7] it was -0.209. Besides, the composite z-score is 0.112 in assay [8], -0.174 in assay [9] and 0.803 in [10]. The z-score in assay [4] was -0.969 (inactive).
In the case of `Cc1ccc(C2C3C(=O)CC4C(=O)N(c5ccccc5)C(=O)C4C3CN2S(=O)(=O)c2ccc(C)cc2)cc1` (stereo not given), the composite z-score worked out at 0.0792 in assay [1]; 1.24 in assay [2]; 1.05 in assay [3]; 0.924 in [5]; 0.816 in assay [6]; 0.381 in [7]. In addition, the composite z-score in assay [8] is 0.773; in [9], 0.112; in assay [10] it was 0.385. Besides, the z-score in assay [4] was 0.495 (inactive).
For the compound `CC(C)C(=C=CC[C@H](O)c1ccc(CO)o1)CCO`, the composite z-score in assay [1] is 0.458; in assay [2], -0.288; in assay [3], -0.471; in assay [5] it was 0.494; in [6] it was 0.621; in assay [7], -0.115. The values for the composite z-score in assay [8], in [9] and in [10] were 0.402, 0.0097 and 0.411, respectively. The z-score in [4] is 0.241 (inactive).
